{"source": "the supplement of paper PMC12024424", "note": "Where a name gives a salt, the structure may show the parent alone."}
{"system": "Staphylococcus aureus Sa2 (MRSA, cystic fibrosis isolate)", "experiment": "growth reduction vs untreated control (OD550); higher = stronger antibacterial activity", "settings": "0.1 mM; 24 h", "description": "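Single-dose screen of the MedChem Express Drug Repurposing Library (0.1 mM, 1% DMSO) against planktonic MRSA S. aureus Sa2 (CF isolate) in TSB in 96-well plates, 37 °C aerobic, 24 h. Assays were run in triplicate and repeated twice.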", "units": {"growth reduction": "%"}}
{"smiles": "CCN1CCN(Cc2ccc(-c3cc4c(N[C@H](C)c5ccccc5)ncnc4[nH]3)cc2)CC1", "growth reduction": 100}
{"smiles": "CCCCCCCCCCCCCCCCCCOP(=O)([O-])OC1CC[N+](C)(C)CC1", "note": "[Perifosine]", "growth reduction": 96.9}
{"smiles": "Nc1ccc(S(=O)(=O)Nc2cnc3c(Cl)cccc3n2)cc1", "note": "[Chloroquinoxaline sulfonamide]", "growth reduction": 91.6}
{"smiles": "CC(C)(C)NC(=O)N[C@H](C(=O)N1C[C@H]2[C@@H]([C@H]1C(=O)NC(CC1CCC1)C(=O)C(N)=O)C2(C)C)C(C)(C)C", "note": "(stereo not given in full) [Boceprevir]", "growth reduction": 91.4}
{"smiles": "COc1cccc(-c2ccc(NC(=O)C3=C(C(=O)O)CCC3)c(F)c2)c1", "note": "[Vidofludimus]", "growth reduction": 93}
{"smiles": "C[C@]1(O)C[C@@H](c2nc(-c3ccc4ccc(-c5ccccc5)nc4c3)c3c(N)nccn32)C1", "note": "[Linsitinib]", "growth reduction": 100}
{"smiles": "COc1ccc(CN2CCN(C(c3ccc(F)cc3)c3ccc(F)cc3)CC2)c(OC)c1OC", "note": "[Lomerizine dihydrochloride]", "growth reduction": 100}
{"smiles": "COc1cccc2c1C(=O)c1c(O)c3c(c(O)c1C2=O)C[C@@](O)(C(=O)CO)C[C@@H]3O[C@H]1C[C@H](N)[C@@H](O)[C@H](C)O1", "note": "[Epirubicin (hydrochloride)]", "growth reduction": 95}
{"smiles": "CC(O)c1cc(C(=O)N[C@@H](C)Cn2ccc(-c3ccc(C#N)c(Cl)c3)n2)n[nH]1", "note": "(stereo not given in full) [Darolutamide]", "growth reduction": 100}
{"smiles": "C[C@@H](NCCCc1cccc(C(F)(F)F)c1)c1cccc2ccccc12", "note": "[Cinacalcet]", "growth reduction": 97.4}
{"smiles": "N=C(N)c1ccc(OCCCCCOc2ccc(C(=N)N)cc2)cc1", "note": "[Pentamidine (isethionate)]", "growth reduction": 100}
{"smiles": "Cc1ccc(NC(=O)C2(c3ccc4c(c3)OC(F)(F)O4)CC2)nc1-c1cccc(C(=O)O)c1", "note": "[Lumacaftor]", "growth reduction": 92.9}
{"smiles": "CCCCCCCCCCCCCCCCOP(=O)([O-])OCC[N+](C)(C)C", "note": "[Miltefosine]", "growth reduction": 100}
{"smiles": "CC(C)Nc1nc2cc(Cl)c(Cl)cc2n1[C@H]1O[C@@H](CO)[C@H](O)[C@@H]1O", "note": "[Maribavir]", "growth reduction": 92.7}
{"smiles": "CC(=O)Oc1ccccc1C(=O)Nc1ncc([N+](=O)[O-])s1", "note": "[Nitazoxanide]", "growth reduction": 99.5}
{"smiles": "Clc1ccc(Nc2nnc(Cc3ccncc3)c3ccccc23)cc1", "note": "[Vatalanib (dihydrochloride)]", "growth reduction": 100}
{"smiles": "OC(c1cc(C(F)(F)F)nc2c(C(F)(F)F)cccc12)C1CCCCN1", "note": "(stereo not given) [Mefloquine (hydrochloride)]", "growth reduction": 100}
{"smiles": "C=C1CC[C@H](O)C/C1=C/C=C1\\CCC[C@]2(C)[C@@H]([C@H](C)/C=C/[C@H](C)C(C)C)CC[C@@H]12", "note": "[Vitamin D2]", "growth reduction": 100}
{"smiles": "Cc1ccc(NC(=O)c2ccc(CN3CCN(C)CC3)cc2)cc1Nc1nc(-c2cccnc2)cs1", "note": "[Masitinib (mesylate)]", "growth reduction": 100}
{"smiles": "Cc1ccc(-c2c(C(=O)CCl)n(CCCO)c3ncnc(N)c23)cc1", "growth reduction": 99.8}
{"smiles": "Nc1ccn([C@@H]2O[C@H](CO)[C@@H](O)C2(F)F)c(=O)n1", "note": "[Gemcitabine (hydrochloride)]", "growth reduction": 100}
{"smiles": "O=C1[C@H](CC[C@H](O)c2ccc(F)cc2)[C@@H](c2ccc(O)cc2)N1c1ccc(F)cc1", "note": "[Ezetimibe]", "growth reduction": 91.7}
{"smiles": "Cc1ccc([C@@H]2O[C@H](CO)[C@@H](O)[C@H](O)[C@H]2O)cc1Cc1ccc(-c2ccc(F)cc2)s1", "note": "[Canagliflozin]", "growth reduction": 100}
{"smiles": "CC(C)(C)CC(C)(C)c1ccc(OCCOCC[N+](C)(C)Cc2ccccc2)cc1", "note": "[Benzethonium chloride]", "growth reduction": 100}
{"smiles": "CN1C(=O)[C@@H](NC(=O)c2n[nH]c(Cc3ccccc3)n2)COc2ccccc21", "growth reduction": 90.3}
{"smiles": "COc1cc2c(Nc3ccc(Cl)c(Cl)c3F)ncnc2cc1OC[C@@H]1C[C@@H]2CN(C)C[C@@H]2C1", "note": "[Tesevatinib]", "growth reduction": 100}
{"smiles": "Cc1ccc(-c2cc(C(F)(F)F)nn2-c2ccc(S(N)(=O)=O)cc2)cc1", "note": "[Celecoxib]", "growth reduction": 95.6}
{"smiles": "C=CC(=O)Nc1cc(Nc2nccc(-c3cn(C)c4ccccc34)n2)c(OC)cc1N(C)CCN(C)C", "note": "[Osimertinib (dimesylate)]", "growth reduction": 100}
{"smiles": "O=C1Nc2ccc(Cl)cc2[C@@](C#CC2CC2)(C(F)(F)F)O1", "note": "[Efavirenz]", "growth reduction": 96.6}
{"smiles": "O=C(Nc1ccc(F)cc1)c1cnc(SCc2cc(OC(F)(F)F)ccc2B(O)O)nc1", "growth reduction": 100}
{"smiles": "CC(C)c1c(C(=O)Nc2ccccc2)c(-c2ccccc2)c(-c2ccc(F)cc2)n1CC[C@@H](O)C[C@@H](O)CC(=O)O", "note": "[Atorvastatin (hemicalcium salt)]", "growth reduction": 99.7}
{"smiles": "O=C(c1ccc(F)c(F)c1Nc1ccc(I)cc1F)N1CC(O)([C@@H]2CCCCN2)C1", "note": "[Cobimetinib]", "growth reduction": 100}
{"smiles": "Clc1ccc(CO/N=C(\\Cn2ccnc2)c2ccc(Cl)cc2Cl)c(Cl)c1", "note": "[Oxiconazole nitrate]", "growth reduction": 100}
{"smiles": "NC1=NCC2c3ccccc3Cc3ccccc3N12", "note": "(stereo not given) [Epinastine]", "growth reduction": 100}
{"smiles": "CC(=O)OC[C@H]1O[C@@H]([S-])[C@H](OC(C)=O)[C@@H](OC(C)=O)[C@@H]1OC(C)=O.CCP(CC)CC.[Au+]", "note": "[Auranofin]", "growth reduction": 99.9}
{"smiles": "Cn1ncc(Cl)c1-c1cc(C(=O)N[C@H](CN)Cc2cccc(F)c2)sc1Cl", "note": "[Afuresertib]", "growth reduction": 100}
{"smiles": "COc1ccc(NS(=O)(=O)c2c(F)c(F)c(F)c(F)c2F)cc1F", "note": "[Batabulin]", "growth reduction": 95.5}
{"smiles": "CS(=O)(=O)c1ccc([C@@H](O)[C@@H](CF)NC(=O)C(Cl)Cl)cc1", "note": "[Florfenicol]", "growth reduction": 100}
{"smiles": "C[C@H](Nc1cc(-c2cnn(C)c2)cc(Nc2cnccn2)n1)c1ccc(F)cc1", "note": "[Ilginatinib]", "growth reduction": 100}
{"smiles": "CC1=C(C)C(=O)C(CCCCCCCCCC[P+](c2ccccc2)(c2ccccc2)c2ccccc2)=CC1=O", "note": "[Visomitin]", "growth reduction": 100}
